SMILES strings stand for the structures. Compounds without any hit were thinned out: in the full panel of roughly 83,000, 20% have a hit.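 The endpoint reported here, percent growth, reads 100 for growth as untreated, 0 for no net growth and -100 for all cells dead.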 The source made the active and inactive calls.

This experiment has as its system OVCAR-3 ovarian. The experiment is described as follows: NCI-60 one-dose screen, 48 h (100 = growth as untreated, 0 = no growth, -100 = all killed). Particulars: 10 µM unless noted. Here is the method: Growth inhibition of the OVCAR-3 human tumor cell line is measured as a screen for anti-cancer activity. Cells are grown in 96 well plates and exposed to the test compound for 48 hours. Compounds are tested at a single concentration, which is 10^-5 M for most compounds. The reported endpoint is percent growth (GI% or GIPRCNT), where numbers from 0 - 100% represent growth inhibition, and numbers from -100% - 0 represent cell death. For example, a value of 40 represents 60% growth inhibition. A value of 0 means no net growth occurred over the course of the experiment. A value of -40 indicates 40% of cells at the beginning of the experiment died by the end of the experiment. A value of -100 means all cells are dead at the end of the experiment.
NCI-60 Human Tumor Cell Lines Screen was performed using the standard one-dose NCI protocol, which is described in more detail at https://dtp.cancer.gov/discovery_development/nci-60/default.htm.
Compounds with GIPRCNT values below 10 were considered active. Activity score was based on GIPRCNT using the following formula: […]
Score is 0 for GIPRCNT values of 100 or above, 50 for GIPRCNT values of 0, and 100 for GIPRCNT values of -100.
Turning to `COc1cccc2c(=O)c3c(sc12)c(NCCCNCCO)nc1ccccc13`, the growth was 54.6% (inactive).
With `CCN1CCN(C(=S)SCC(=O)Nc2nc3ccc(C)cc3s2)CC1` the figure was 106% (inactive); with `O=C1/C(=C/c2ccc(O)cc2)COc2ccc(O)cc21`, 108% (inactive).
As to `CNCCNc1nc2ccccc2c2c(=O)c3cc(OC)ccc3sc12`, the growth is -40.7% (active).
As to `O=c1c(-c2nc3ccccc3[nH]2)cc2ccccc2n1Cc1cn(Cc2ccc(F)cc2)nn1`, the growth was 3.02% (active).
On to `N#Cc1c(N)nc2c(c1N)C(c1ccc(F)cc1)c1ccc(N)cc1O2` (stereo not given), for which the growth was 118% (inactive).
Consider `O=C(NN1C(=O)CSC1c1ccc(Cl)cc1)c1[nH]c2ccc(F)cc2c1-c1ccccc1` (stereo not given), for which the growth is 47.9% (inactive).
With `COc1ccc(-c2nsc3c2NC(=O)CC3c2ccsc2)cc1` (stereo not given) the figure was -39.3% (active).
Under `CCCCCCCCCCOC(=O)c1ccccc1C(=O)OCCCC` stands 106% (inactive); under `COc1cc(CNC(=O)Cc2ccccc2)ccc1OCc1cn(-c2ccc(F)cc2)nn1`, 107% (inactive).
Under `O=C(/C=C/c1ccccn1)c1ccc(OCc2nnc(-c3ccc(Cl)cc3)o2)cc1` stands 18.6% (inactive).
On to `O=C(Nc1ccc(Cl)cc1F)c1cc(F)ccc1O`, for which the growth is 9.51% (active).
Under `Nc1n[nH]c2ccc([C@@H]3Nc4ccc5[nH]ncc5c4[C@H]4[C@H]5CCC(C5)[C@H]43)cc12` stands -10.1% (active); under `Cn1c2c(c(=O)[nH]c1=O)NC1=C(C(=O)c3ccccc31)C1(C=C(O)c3ccccc31)N2` (stereo not given), 95.4% (inactive).
With `O=C(Nc1ccc(F)cc1F)c1cc(Cl)ccc1O` the figure was 7.98% (active).
With `NCCOc1ncccc1/C=C1\c2ccccc2-c2ccc([N+](=O)[O-])cc21` the figure was -77.7% (active); with `COc1ccc(-c2nc(-c3ccccn3)c(-c3ccccn3)n2CC(C)C)cc1OC1CCCC1`, 15.5% (inactive); with `CCOC(=O)C1(C(=O)OCC)N=C(c2ccccc2)C=C1c1ccccc1`, 86.9% (inactive).
In the case of `O=[N+]([O-])c1cc2c(ccc3occc32)o1`, the growth was 39.4% (inactive).
With `C#CCn1cc(C=C2C(=O)N(C)C(=O)N(C)C2=O)c2cc(Cl)ccc21` the figure was 108% (inactive).
Consider `CC(=O)O[C@@H]1/C=C/C(=O)N[C@@H](C)CCC/C=C/[C@@H]2CCC[C@H]21`, for which the growth is 106% (inactive).
Under `O=CCCCC(O)C=O` (stereo not given) stands 109% (inactive); under `O=C(Nc1ccc(N2CCNCC2)cc1)c1[nH]ncc1Nc1ncnc2sc3c(c12)CCC3`, -81.7% (active).
Under `COc1ccc(C2c3ccc4ccccc4c3Oc3ncn(CCCn4ccnc4)c(=N)c32)cc1OC` (stereo not given) stands 61.3% (inactive); under `Cc1ccc(C2CC(c3ccc(Nc4nc(NCCO)nc(Nc5ccc(Cl)cc5)n4)cc3)=NN2c2cc(Cl)cc(Cl)c2)cc1` (stereo not given), 102% (inactive); under `Cc1sc2ncnc(Sc3nc4ccccc4[nH]3)c2c1C`, -86.1% (active).
With `COc1ccc(/C=C2\NC(=O)NC2=O)cc1O` the figure was 116% (inactive).
For `N[C@@H](CC/[N+]([O-])=N/O)C(=O)O`, the growth is 102% (inactive).
Consider `O=c1oc2ccc(Cl)cc2c(=O)n1-c1cc(C(F)(F)F)cc(C(F)(F)F)c1`, for which the growth was 7.95% (active).
Regarding `CCOc1ccccc1CN1CCc2nc3cc(C(C)(C)C)[nH]n3c(=O)c2C1`, the growth is 106% (inactive).
As to `Cc1nc2ccccc2c(/C=C/c2ccccc2)c1C(=O)/C=C/c1ccc(Cl)cc1`, the growth is -40.5% (active).
Under `NNC(=O)CNC(=O)Nc1n[nH]c(=S)s1` stands 108% (inactive).
`COc1ccc(/C=c2\sc3n(c2=O)NC2C(N=3)N(C)C(=O)N2C)cc1` (stereo not given): the growth was 102% (inactive).
On to `CCCCCCCCCCCCCCn1cc(C2=C(c3coc4ccc(OC)cc34)C(=O)NC2=O)c2ccccc21`, for which the growth is 102% (inactive).
Under `COc1cc(C(C)n2cc(-c3ccccc3)nn2)ccc1OC1CCCCC1` (stereo not given) stands 67.6% (inactive); under `Brc1ccc(Oc2ccc(Nc3ncnc4onc(-c5ccccc5)c34)cc2)cc1`, 119% (inactive); under `CN1C(=O)N(C)C2C1NN=c1s/c(=C\c3ccc([N+](=O)[O-])cc3)c(=O)n12` (stereo not given), 22.7% (inactive).
Under `CC[C@]1(O)C[C@@H]2CN(CCc3c([nH]c4ccccc34)[C@@](C(=O)OC)(c3cc4c(cc3OC)N(C)[C@H]3[C@@](O)(C(=O)OC)[C@H](OC(C)=O)[C@]5(CC)C=CCN6CC[C@]43[C@@H]65)C2)C1` stands -4.09% (active).
Under `Oc1c(C(Nc2ccccn2)c2cccc(Oc3ccccc3)c2)ccc2cccnc12` (stereo not given) stands -96.6% (active); under `CC(=O)c1ccc(NC(=O)Nc2ccc(S(=O)(=O)Nc3ccc(Cl)nn3)cc2)cc1`, 108% (inactive).

The record behind these values is PubChem BioAssay (NCI).
